Source: PubChem BioAssay AID1159580 (chemical genetic matrix, 2015)
Several values for one entry are separate records, joined by “and”; a condition that tells them apart may be missing. Equal entries are not always repeated. Among all 5,500 compounds or so, about 2,000 (36%) were called active. Not shown: some 18% with an inconclusive outcome. Cut-off read from the data, not from the text of the source: active = normalized growth mostly below about 0.91 (no sharp cut-off); inconclusive = no clear call, values can overlap the other calls; inactive = mostly above about 0.92. Some of the results follow.

Assay: chemical genetic growth profiling, strain panel (AID 1159580);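 note: tested at 20 µM; growth read once vehicle control cultures reached saturation at 30 °C; 1 = growth at the plate median or of vehicle wells; lower values mean less growth of the strain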
Settings: S. cerevisiae deletion strains, growth OD

Measured: normalized growth

CC[C@H](CCC(C)[C@H]1CCC2C3CCC4C[C@@H](O)CC[C@]4(C)C3CC[C@@]21C)C(C)C (stereo partly drawn)
inactive: locus YAL013W, strain DEP1, active compounds read low 1.01 | locus YAL021C, strain ccr4, active compounds read low 0.968 | locus YAL026C, strain drs2, active compounds read low 0.955 | locus YAL030W, strain snc1, active compounds read low 0.985 | locus YBL061C, strain skt5, active compounds read low 0.988 | locus YBR009C, strain hhf1, active compounds read low 0.983 | locus YBR021W, strain FUR4, active compounds read low 0.993 | locus YBR023C, strain chs3, active compounds read low 0.988 | locus YBR171W, strain sec66, active compounds read low 0.976 | locus YBR229C, strain ROT2, active compounds read low 0.999 | locus YBR231C, strain swc5, active compounds read low 1.01 | locus YBR279W, strain paf1, active compounds read low 0.983 | locus YCL011C, strain gbp2, active compounds read low 0.986 | locus YCL016C, strain dcc1, active compounds read low 0.992 | locus YCL029C, strain bik1, active compounds read low 1.03 | locus YCL061C, strain MRC1, active compounds read low 0.99 | locus YCL069W, strain vba3, active compounds read low 0.971 | locus YCR088W, strain abp1, active compounds read low 0.988 | locus YDL005C, strain med2, active compounds read low 0.975 | locus YDL035C, strain GPR1, active compounds read low 1.01 | locus YDL040C, strain nat1, active compounds read low 0.991 | locus YDL074C, strain BRE1, active compounds read low 1 | locus YDL101C, strain DUN1, active compounds read low 1.01 | locus YDL185W, strain tfp1, active compounds read low 1.02 | locus YDL192W, strain arf1, active compounds read low 1.02 | locus YDR001C, strain nth1, active compounds read low 0.984 | locus YDR069C, strain doa4, active compounds read low 0.977 | locus YDR101C, strain arx1, active compounds read low 1.01 | locus YDR137W, strain rgp1, active compounds read low 0.973 | locus YDR159W, strain sac3, active compounds read low 0.975 | locus YDR162C, strain NBP2, active compounds read low 1.02 | locus YDR195W, strain ref2 0.946 | locus YDR297W, strain sur2, active compounds read low 0.993 | locus YDR318W, strain mcm21, active compounds read low 1.01 | locus YDR334W, strain swr1, active compounds read low 0.972 | locus YDR335W, strain msn5, active compounds read low 0.984 | locus YDR388W, active compounds read low 1.01 | locus YDR392W, strain spt3, active compounds read low 0.932 | locus YDR502C, strain sam2, active compounds read low 1.01 | locus YEL003W, strain gim4, active compounds read low 0.991 | locus YEL037C, strain rad23, active compounds read low 0.948 | locus YEL061C, strain CIN8 (second series), active compounds read low 0.975 | locus YEL061C, strain CIN8, active compounds read low 1.01 | locus YER015W, strain faa2, active compounds read low 0.995 | locus YER016W, strain bim1, active compounds read low 0.992 | locus YER110C, active compounds read low 1.01 | locus YER111C, strain swi4, active compounds read low 0.992 | locus YER155C, strain BEM2 (second series), active compounds read low 0.987 | locus YER155C, strain BEM2, active compounds read low 1.01 | locus YER167W, strain BCK2, active compounds read low 1 | locus YFR010W, strain ubp6, active compounds read low 0.964 | locus YGL078C, strain dbp3, active compounds read low 1.02 | locus YGL086W, strain mad1, active compounds read low 0.997 | locus YGL167C, strain pmr1, active compounds read low 0.999 | locus YGL173C, strain kem1, active compounds read low 0.999 | locus YGL227W, strain vid30, active compounds read low 0.992 | locus YGL240W, strain doc1, active compounds read low 0.988 | locus YGL248W, strain PDE1, active compounds read low 1.01 | locus YGL253W, strain hxk2, active compounds read low 0.997 | locus YGR135W, strain pre9, active compounds read low 1.01 | locus YGR252W, strain gcn5, active compounds read low 0.998 | locus YHR013C, strain ard1, active compounds read low 0.968 | locus YHR027C, strain rpn1, active compounds read low 0.982 | locus YHR030C, strain SLT2, active compounds read low 1.01 and 1.06 | locus YHR079C, strain IRE1 (second series), active compounds read low 1.01 | locus YHR079C, strain IRE1, active compounds read low 1.03 | locus YHR094C, strain hxt1, active compounds read low 1.01 | locus YHR129C, strain ARP1, active compounds read low 1.01 | locus YHR142W, strain chs7, active compounds read low 1.01 | locus YHR200W, strain rpn10, active compounds read low 1.01 | locus YIL066C, strain RNR3, active compounds read low 1.01 | locus YIL073C, strain SPO22, active compounds read low 1.03 | locus YIL125W, strain kgd1, active compounds read low 1.01 | locus YIR030C, strain dcg1, active compounds read low 1 | locus YJL092W, strain hpr5, active compounds read low 0.982 | locus YJL095W, strain BCK1 (second series), active compounds read low 1 | locus YJL095W, strain BCK1, active compounds read low 0.997 and 0.966 | locus YJL115W, strain asf1, active compounds read low 0.982 | locus YJL129C, strain trk1, active compounds read low 0.985 | locus YJL134W, strain LCB3, active compounds read low 1 | locus YJL154C, strain vps35, active compounds read low 0.978 | locus YJL164C, strain tpk1, active compounds read low 0.997 | locus YJL166W, strain qcr8, active compounds read low 1.06 | locus YJL168C, strain set2, active compounds read low 1 | locus YJL187C, strain SWE1 (second series), active compounds read low 1 | locus YJL187C, strain SWE1, active compounds read low 0.981 | locus YJR043C, strain POL32, active compounds read low 1.03 | locus YJR066W, strain TOR1, active compounds read low 0.991
